Compounds without any hit were thinned out: in the full panel of roughly 83,000, 20% have a hit.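 Method: cells in 96-well plates; compound added at one concentration; 48 h incubation; percent growth measured; values under 10 scored active.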 A number with no mark means an inactive call. Calls of active or inactive are those of the source.

For the experiment, the system named is KM12 colon. Put plainly: NCI-60 one-dose screen, 48 h (100 = growth as untreated, 0 = no growth, -100 = all killed). The settings on record: 10 µM unless noted.
As to `Oc1ccc(CCn2c(O)c(/C=C3\CN=c4ccccc4=N3)sc2=S)cc1`, the growth is 5.46% (active).

Consider `COC1C[C@H](O[C@@H]2C[C@H](O[C@@H]3C[C@H](O[C@@H]4C(=O)c5c(cc6cc(O[C@H]7C[C@@H](O[C@H]8C[C@@H](O)[C@H](O)C(C)O8)[C@H](O)C(C)O7)c(C)c(O)c6c5O)C[C@H]4C(OC)C(=O)[C@@H](O)[C@@H](C)O)OC(C)[C@H]3O)OC(C)[C@@H]2O)OC(C)[C@@H]1O` (some centres undefined), for which the growth is 4.61% (active).

Consider `C[C@H](NC(=O)[C@@H](C)N)[C@H](Oc1ccc2c(cnn2-c2ccc(F)cc2)c1)c1ccc2c(c1)OCCO2`, for which the growth was 36.1%.

Take `CCc1ccc(Oc2cn[nH]c2-c2ccc(OCCc3ccc(F)cc3)cc2O)cc1`: the growth was 84.8%.

For the origin of these results see PubChem BioAssay (NCI).
